ELG1 repair inh: inhibitors of ELG1-dependent DNA repair in HEK293T cells. HEK293T ELG1-luciferase reporter, luminescence, 16 h; DNA damage induced by 5-fluorouridine. Potency, µM (highest dose often 46.1 µM), most hits filed as inhibitors. 2.3% of 330,000 active; note: nearly all actives have a fitted effect of over 55% in size
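In this reporter screen, reduction of luminescence relative to DMSO vehicle indicated activity. Compounds and 5-fluorouridine were added together to 2,000 cells per well, incubated for 16 hr at 37 °C, then developed with ONE-Glo.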
KB-V1 MDR tox: kills drug-selected multidrug resistant KB-V1 cells; Potency, µM (doses to about 46.1 µM), actives largely listed as cytotoxic; AID 1347076; 3.4% of 400,000 active; KB-V1 MDR cells viability, CellTiter-Glo, 72 h; note: nearly all actives have a fitted effect of over 60% in size
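Readout: CellTiter-Glo luminescence, 10 min after addition. Cells: KB-V1 MDR subline, 72 h at 37 degrees C with compound. Analysis: corrected, normalized data fitted to concentration-effect curves.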
MCF10A rerep: inducers of DNA re-replication in MCF 10A breast cells | MCF 10A DNA re-replication, Hoechst nuclear intensity, 48 h | Potency, µM (top dose mostly 46.1 µM), actives largely listed as activators | 2.9% of 350,000 active | AID 624296; note: nearly all actives have a fitted effect of over 50% in size
KB-3-1 cytotox: kills parental KB-3-1 adenocarcinoma cells | KB-3-1 viability, CellTiter-Glo ATP luminescence, 72 h | Potency, µM (series often up to 46.1 µM), most hits filed as cytotoxic | 1.4% of 400,000 active | AID 1347075; note: nearly all actives have a fitted effect of over 60% in size
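Cytotoxicity measured as CellTiter-Glo luminescence after 72 h at 37 C. Compound titrations were pinned onto drug-naive KB-3-1 parental adenocarcinoma cells grown in DMEM with 10% FBS, and normalized data fitted to concentration-response curves.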
SW480 rerep: DNA re-replication induction in SW480 cells; SW480 DNA re-replication, Hoechst DNA content imaging, 48 h; Potency, µM (top dose mostly 46.1 µM), usual class: activators; 1.8% of 340,000 active; AID 624297; note: nearly all actives have a fitted effect of over 55% in size
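Cells (250 per well) received 23 nL compound or DMSO by pin tool and were kept 48 hr at 37 C, 5% CO2. Nuclei were then stained with Hoechst for 40 min and scanned for DNA content.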
Of the large screens only hits and unclear results are named; the others gave an inactive call. An excerpt weighted towards active compounds, which were near 8.1% of everything screened. Calls come from the whole dose curve; as a rule, active = well fitted curve in the direction sought with a large enough effect; inconclusive = small, poorly fitted or top-dose-only effect, or another doubt; inactive = no such curve, though single readings can be large; an effect the other way counts as inactive or inconclusive.

C=CCN(c1ccccc1OC)S(=O)(=O)c1cccc(C(=O)NCC(c2ccc(OC)cc2)N2CCCC2)c1 (stereo not given)	KB-V1 MDR tox inconclusive, KB-3-1 cytotox inconclusive, SW480 rerep inconclusive (no result: ELG1 repair inh)
O=S1(=O)c2cccc3cccc(c23)N1Cc1nnc(-c2ccccc2Br)o1	ELG1 repair inh 23.1µM, KB-V1 MDR tox inconclusive, MCF10A rerep inconclusive
COc1ccc(CNCc2c(F)cccc2F)cc1OC	none
CCOc1ccc2c(c1)sc(N)[n+]2Cc1cc(C)cc2cccnc12	ELG1 repair inh inconclusive, KB-V1 MDR tox 1.3µM, MCF10A rerep 8.2µM, KB-3-1 cytotox 2.6µM, SW480 rerep 4.6µM
CCCNC(=O)Cn1nc(-c2ccccc2OC)ccc1=O	none (no result: ELG1 repair inh, MCF10A rerep, SW480 rerep)
CCC(Sc1nc2cc(OC)c(OC)cc2c(=O)n1CCc1ccc(OC)c(OC)c1)C(=O)NCCOC (stereo not given)	ELG1 repair inh 18.3µM, KB-V1 MDR tox inconclusive, SW480 rerep inconclusive
Cc1ccc(-c2c(C#N)c(N)nc3c2CCCCCC3)o1	KB-V1 MDR tox inconclusive
CCCCN(Cc1ccco1)C(=O)Cn1ncc2c([nH]c3ccccc32)c1=O	none (no result: ELG1 repair inh, MCF10A rerep, SW480 rerep)
COc1ccc(CCNC(=O)c2ccc(F)c(S(=O)(=O)N3CCCCC3)c2)cc1	none (no result: ELG1 repair inh, MCF10A rerep, SW480 rerep)
COc1ccc(CNC(=O)Cn2cnc3c(NCc4ccccc4)ncnc32)cc1	MCF10A rerep inconclusive, KB-3-1 cytotox 10µM, SW480 rerep 13µM
COc1ccc(CNCc2cccc3ccccc23)cc1	none
CCCn1c(NC(=O)c2ccco2)nc2ccccc21	KB-V1 MDR tox 14.6µM
CCOc1cccc(-c2c(C(=O)N/N=C(\C)c3cccs3)nnn2-c2nonc2N)c1	ELG1 repair inh 16µM, MCF10A rerep inconclusive
Cc1ccccc1-c1nc(CS(=O)(=O)CC(=O)NCCN2CCCC2)c(C)o1	none
O=C(Nc1ccc([N+](=O)[O-])cc1)C(Cc1ccccc1)N1C(=O)c2cccc3cccc(c23)C1=O (stereo not given)	KB-V1 MDR tox inconclusive, MCF10A rerep 11.6µM, KB-3-1 cytotox inconclusive, SW480 rerep 18.4µM
Oc1ccccc1N=Nc1nc(-c2ccccc2)c(-c2ccccc2)[nH]1	KB-V1 MDR tox 0.92µM, MCF10A rerep inconclusive, SW480 rerep inconclusive
CC(C)c1ccc(C2c3[nH]c4ccccc4c3C[C@H]3C(=O)N(c4ccccc4C(=O)N4CCC(C(=O)O)CC4)C(=O)N23)cc1 (stereo not given in full)	ELG1 repair inh inconclusive
COc1cc2c(C#CCCO)c(-c3ccc(C#N)cc3)oc(=O)c2cc1OC	MCF10A rerep 6.51µM
COc1ccc(-c2c(C(F)(F)F)oc3cc(OCC(=O)Nc4ccccc4C(F)(F)F)ccc3c2=O)cc1OC	ELG1 repair inh inconclusive, KB-V1 MDR tox inconclusive, MCF10A rerep 8.2µM
CCOc1ccccc1NC(=O)CCN(c1ccc(C)cc1)S(=O)(=O)c1ccccc1	KB-V1 MDR tox 2.6µM, KB-3-1 cytotox inconclusive
CC(=O)c1ccc(Oc2nc(C)nc3c2oc2ccccc23)cc1	KB-3-1 cytotox 18µM (no result: ELG1 repair inh, MCF10A rerep, SW480 rerep)
CCOc1ccccc1N1C(=O)CN(Cc2ccc(OC)c(OC)c2)C1=S	ELG1 repair inh inconclusive, SW480 rerep inconclusive
CC1=C(C(=O)N2CCCCCC2)CC(CC(=O)NCCN2CCOCC2)C(=O)N1Cc1ccc(C(C)(C)C)cc1 (stereo not given)	none (no result: ELG1 repair inh, MCF10A rerep, SW480 rerep)
COC(=O)C1=C(C)NC(C)=C(C(=O)OC)C1c1ccc(OC(=O)c2oc3ccccc3c2C)c(OC)c1	SW480 rerep 0.52µM
CN1CCN(C(=O)c2ccc3c(c2)N(Cc2ccc(Cl)cc2)C(=O)c2ccccc2S3(=O)=O)CC1	none (no result: ELG1 repair inh, MCF10A rerep, SW480 rerep)
CC(C)CCn1c(Sc2nc3ccccc3o2)nc2c1c(=O)[nH]c(=O)n2C	KB-V1 MDR tox 15µM, MCF10A rerep inconclusive, SW480 rerep inconclusive
COC(=O)c1c(NC(=O)c2ccc([N+](=O)[O-])o2)sc2c1CCN(C(C)C)C2	KB-V1 MDR tox 15µM, MCF10A rerep 2.9µM, KB-3-1 cytotox 6.5µM, SW480 rerep 2.3µM
Cc1cc(C)nc(NCCCc2ccccc2)n1	none
Cn1c(SCC(=O)NCc2ccc3c(c2)OCO3)nc2scc(-c3cccs3)c2c1=O	ELG1 repair inh 13µM, MCF10A rerep inconclusive
O=C(CN1CCN(c2ccc(O)cc2)CC1)Nc1cc([N+](=O)[O-])ccc1Cl	KB-V1 MDR tox 8.2µM
OCCNc1nc(N2CCN(Cc3ccccc3)CC2)nc2ccccc12	KB-V1 MDR tox 20.6µM
Cc1ccc(CNC(=S)NC2CCC(C(C)(C)C)CC2)cc1 (stereo not given)	MCF10A rerep inconclusive
Cc1ccc2c(c1)C(=O)C(=O)N2Cc1ccccc1	MCF10A rerep inconclusive, KB-3-1 cytotox inconclusive, SW480 rerep inconclusive
Cc1cnccn1	none (no result: ELG1 repair inh, MCF10A rerep, SW480 rerep)
CC(C)S(=O)(=O)c1csc(NC(=O)Nc2cc(Cl)ccc2Cl)c1Cl	ELG1 repair inh 21µM, KB-V1 MDR tox inconclusive, MCF10A rerep inconclusive, KB-3-1 cytotox inconclusive
Cc1ccc(N(CC(O)Cn2c3ccccc3c3ccccc32)S(C)(=O)=O)cc1 (stereo not given)	ELG1 repair inh inconclusive, KB-3-1 cytotox inconclusive
CCN(C[C@H]1N[C@@](Cc2ccccc2)(C(=O)OC)[C@H]2C(=O)N(Cc3ccccc3)C(=O)[C@@H]12)C(=O)c1ccc(F)cc1	ELG1 repair inh inconclusive
Cc1ccc(NC(=O)C(C)c2cccc(C(=O)c3ccccc3)c2)cc1O (stereo not given)	KB-V1 MDR tox 6.5µM, MCF10A rerep inconclusive, KB-3-1 cytotox inconclusive
Cc1ccc2[nH]cc(/C=C/c3cc[n+](C)cc3)c2c1	ELG1 repair inh inconclusive, MCF10A rerep inconclusive, KB-3-1 cytotox 0.92µM, SW480 rerep 8.2µM
CC1CCCN(CCOc2ccc3ccccc3c2Br)C1 (stereo not given)	KB-V1 MDR tox inconclusive, MCF10A rerep 15µM, KB-3-1 cytotox inconclusive
COC(=O)c1cccc(NC(=O)CSc2nnc(C3CC3)n2C)c1	none
Cc1ccc(C)c(C2=NNC(=NCc3ccccc3)SC2)c1	ELG1 repair inh inconclusive, MCF10A rerep 23µM, SW480 rerep inconclusive
COC(=O)c1ccccc1NC(=O)C1CC(=O)N(c2ccc(C)c(C)c2)C1 (stereo not given)	KB-V1 MDR tox 21µM, MCF10A rerep inconclusive
CCCCCCCCCC[n+]1cccc2cc(Cl)ccc21	KB-3-1 cytotox 5.2µM (no result: ELG1 repair inh, MCF10A rerep, SW480 rerep)
O=C(O)c1cccc(-c2ccc(/C=N/n3cnnc3)o2)c1	none
COc1ccc(OC)c(NC(=O)CSc2c3c(nc4ccccc24)CCCC3)c1	none (no result: ELG1 repair inh, MCF10A rerep, SW480 rerep)
COc1ccc(CNC(=O)Cn2nc([N+](=O)[O-])cc2C)cc1	KB-V1 MDR tox inconclusive

Screens (PubChem BioAssay)
